Compound activity (PubChem BioAssay)
Pf apPOL inh – Pf-apPOL DNA polymerase inhibition; hit rate 0.25% among 210,000; inhibition, % at 10 µM; Recombinant Pf-apPOL, molecular beacon fluorescence, 1.5 h
mHTT CaM bind – inhibitors of human mutant huntingtin-calmodulin interaction | inhibition, % at 15 µM | hit rate 3.6% among 190,000 | AlphaScreen His-mHTT/GST-CaM binding, luminescence | P42858;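 also: 0% = both proteins with DMSO and 100% = one protein alone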
Active calls of the source: *; nt = no result given; ! = not confirmed by another sample. Hits are enriched below; roughly 3.5% of the tested compounds scored in any of these assays. Rule as the data show it: active = inhibition above about 50%; inactive = the rest.

SMILES | Pf apPOL inh | mHTT CaM bind
c1ccc(-c2ccc(C3CC(c4cccs4)n4ncnc4N3)cc2)cc1 (stereo unspecified) | -8.2 | 55.0*
Cc1cc(N2C(=O)c3ccc(C(=O)O)cc3C2=O)no1 | -0.6 | -4.0
Cc1cccn2c(=O)c3cc(C(=O)NCCc4ccccc4)c(=N)n(C(C)C)c3nc12 | -1.8 | 4.0
COc1cc(S(=O)(=O)N2CCCc3ccccc32)ccc1Cl | 2.3 | -76.6
Cc1cc(C)cc(NC(=O)N2CCCC2c2c(C)noc2C)c1 (stereo unspecified) | -2.2 | -4.8
O=[N+]([O-])c1cccc(-c2noc(CCc3ccccc3)n2)c1 | -0.9 | 18.1
O=C(C1CCCCC1)N1CCN(c2nc(CN3CCCCCC3)cs2)CC1 | 33.5 | 96.2*
O=C(NCC(O)(c1ccccc1)C(F)(F)F)c1ccsc1 (stereo unspecified) | -8.9 | -17.5
O=C(Cc1csc(NC(=O)c2ccc[nH]c2=O)n1)NCc1cccs1 | -5.3 | 64.5*
C=CCN1C(=O)CC(Nc2ccc(N3CCOCC3)cc2)C1=O (stereo unspecified) | 6.9 | 1.6
CC1=C(/C=C/c2ccc(Cl)cc2Cl)C(=O)c2ccccc2C1=O | -5.9 | 67.8*
CCOC(=O)c1ccccc1NC(=O)N1CCOc2ccc(Cl)cc21 | -1.0 | -16.9
Cc1cccc(NS(=O)(=O)c2cc3c(s2)CCN(C(=O)C2CC2)C3)c1C | -0.6 | 0.2
COc1ccc(Br)cc1/C=C(\C#N)c1nn(CCO)c(N)c1C#N | -1.1 | 46.9
COc1ccccc1CC(=O)N1CCN(C2=CC3=NCC(C)N3C=N2)CC1 (stereo unspecified) | -4.3 | 14.8
O=C(CSc1nc2ccccc2[nH]1)c1ccc(Cl)c(Cl)c1 | -4.4 | 51.1*
CCCC(=O)NC(c1ccco1)c1cc(Cl)c2cccnc2c1O (stereo unspecified) | 12.9 | 43.0
CC1CC(C)CN(Cc2c(O)ccc3c2OC(=Cc2ccc4c(c2)OCO4)C3=O)C1 (stereo unspecified) | -7.0 | 3.6
COc1ccccc1-c1nc(C2CCN(C(=O)c3ccccc3)CC2)no1 | -1.1 | 11.0
O=C(Nc1ccc(-c2nc3ccccc3s2)cc1)c1ncn[nH]1 | -6.2 | 54.5*
COc1cccc(-c2ccc(CN3C(C)C(=O)N(Cc4cn(Cc5ccco5)nn4)CCS3(=O)=O)cc2)c1OC (stereo unspecified) | 0.5 | 1.8
CN(C)CCNC(=O)C12CC3(C)CC(C)(CC(Br)(C3)C1)C2 | 3.4 | -1.9
COc1ccc(NC(=O)NC(c2ccccc2)c2ccccc2)cc1N1CCCC1=O | 3.0 | 55.3*
COc1ccc(OC)c(NC(=O)c2c(NCc3ccc(OC)c(OC)c3)sc3c2CCC3)c1 | -16.8 | 52.0*
C=CC[n+]1ccc(/C=C/c2ccccc2O)c2ccccc21 | -4.1 | 69.0*
SMILES | Pf apPOL inh | mHTT CaM bind
CC(C)CC(=O)N1CCN(C(=O)c2cccc(F)c2)CC1 | -3.7 | 0.9
COc1ccc(N2COc3cc4c(cc3C2)OCO4)cc1 | -8.3 | 7.0
O=Cc1ccc2c(c1)C1c3ccccc3C2c2ccccc21 | 3.1 | 4.4
Cc1c(C(=O)Nc2cc(Cl)ccc2O)cccc1[N+](=O)[O-] | -2.5 | 16.1
Cc1ccc(CN2C(=O)c3ccc([N+](=O)[O-])cc3C2=O)cc1 | -0.6 | 8.9
Cc1cccc(CN2CCCn3nc(C(=O)NCc4ccc(N(C)C)cc4)cc3C2=O)c1 | -0.3 | 54.9*
COc1cc(C=C2SC(=S)N(c3ccc4c(c3)OCO4)C2=O)cc(OC)c1OC | -4.6 | 17.2
COc1cc(/C=C(\C#N)c2nc3ccccc3[nH]2)c(Br)cc1O | -6.1 | 42.0
CCCOc1ccccc1/C=C1\C(=O)Nc2ccc(Br)cc21 | 4.8 | 97.0*
N#Cc1c(N=Cc2ccco2)sc2c1CCCC2 | nt | 11.0
COc1cc(OC)c(CNC2CCCC2)cc1Br | 1.9 | -2.8
COCCN1C(=O)Cc2ccccc2C1C(=O)N1CCN(c2cccc(Cl)c2)CC1 (stereo unspecified) | -4.3 | 67.1*
Nc1nc(CSc2ncccn2)nc(Nc2ccccc2)n1 | -3.5 | -1.4
COCC(=O)N1CCC(O)(c2ccccc2)C(N2CCCC2)C1 (stereo unspecified) | -2.3 | 5.3
Nc1nc(-c2cc3cc(Cl)cc(Cl)c3oc2=O)cs1 | 0.0 | -16.0
O=C1C(=Cc2ccc3c(c2)OCO3)Oc2c1ccc1c2CN(Cc2cccnc2)CO1 | -167.5 | 24.9
CCCC(=O)Nc1ccc(NC(=O)COc2ccc(Cl)cc2Cl)cc1 | 6.0 | 8.6
O=C1Nc2ccc(Br)cc2/C1=C/c1ccccc1F | -1.4 | 31.0
OC(COc1ccc(C23CC4CC(CC(C4)C2)C3)cc1)C[N+]1(Cc2ccccc2)CCOCC1 (stereo unspecified) | -61.3 | 100.3*
c1ccc2c3c(ccc2c1)OCOc1ccc2ccccc2c1C3 | -3.8 | nt
Cc1ccc(CCNC(=O)CN2N=C(c3ccc(Cl)cc3)CCC2=O)cc1 | -13.0 | 65.0*
Cc1cccc(C2=NN(c3ccccc3)[C@@H](C(=O)N3CCOC3=O)[C@@H]2c2ccc([N+](=O)[O-])cc2)c1 | -4.0 | 54.4*
O=C(OCc1ccccc1)C1C2C=CC3(CN(c4ccc(Cl)cc4)C(=O)C13)O2 (stereo unspecified) | -2.1 | 79.6*
COc1ccc(-c2nc(N)n[nH]2)cc1OC | -3.6 | -4.4
COc1ccccc1NC(=O)c1ccccc1[N+](=O)[O-] | -16.2 | 5.4
SMILES | Pf apPOL inh | mHTT CaM bind
O=C(Nc1ccc(N2C(=O)C3CC=CCC3C2=O)cc1Cl)c1ccccc1 (stereo unspecified) | -2.4 | 5.0
Cc1cc(OCC(O)CNC2CCCC2)ccc1C(C)C (stereo unspecified) | -2.1 | -1.5
COc1ccc(C)cc1NS(=O)(=O)c1ccc2[nH]c3c(c2c1)CCCC3 | -5.8 | 81.2*
c1ccc2ncc(-c3ccc4ccccc4n3)cc2c1 | -0.4 | -11.6
COc1cccc(N2COc3cc(C)c(Cl)c(C)c3C2)c1 | -3.6 | 98.0*
O=C(O)/C(=C\c1ccco1)NC(=O)c1ccc(Cl)cc1Cl | -12.8 | -1.0
CCOc1ccc(C(C)=O)cc1Cc1c(O)nc(N)[nH]c1=O | -0.7 | -5.0
O=C(c1ccsc1)N1CCN(c2nnc3c(Cl)cccn23)CC1 | -1.3 | 32.0
O=C(Nc1c(-c2ccccc2)nc2ccccn12)c1ccc([N+](=O)[O-])cc1 | -5.4 | 10.0
Cc1ccccc1OCc1nnc(N)s1 | -7.1 | 1.9
COc1cc(/C=C2\Sc3ccccc3C2=O)cc(I)c1O | -2.9 | 74.0*
O=C(CN1c2ccccc2Sc2ccccc21)NN=Cc1ccco1 | 61.8* | nt
O=C1NN(c2ccc(F)cc2)C(=O)/C1=C/c1cccc(Br)c1 | 16.6 | 70.0*
COc1cc(/C=C2\NC(=O)NC2=O)cc(Br)c1O | -4.0 | 13.0
Cc1c(-c2noc(-c3ccc(F)cc3)n2)nnn1-c1ccc(F)cc1 | -0.5 | 0.7
CN(CC(=O)N1N=C(c2ccccc2Cl)CC1c1ccc(F)cc1)C(=O)C1CC1 (stereo unspecified) | 0.2 | 4.9
COc1ccc(Nc2ncc3c(n2)CCN(Cc2ccccc2OC)C3)c(OC)c1 | -2.9 | 44.7
O=C1OC(c2ccc(Cl)cc2Cl)=N/C1=C\c1ccco1 | -9.8 | 4.0
O=C1OC(c2ccc(Oc3ccccc3)cc2)=C/C1=C\c1ccco1 | 3.3 | 78.0*
Cc1nc(OCC(=O)Nc2cccc(C(F)(F)F)c2)c2ccccc2n1 | 1.3 | -4.8
CC1=NN2C(C1)c1ccccc1OC21C(=O)Nc2ccccc21 (stereo unspecified) | -13.4 | 80.0*
CC1=C(C(=O)Nc2cccc(C(F)(F)F)c2)C(c2ccc(N(C)C)cc2)C2=C(CCCC2=O)N1 (stereo unspecified) | -3.3 | 57.0*
